This is an account of results in PubChem BioAssay (EPA / NIEHS).

As a reminder, the AC50 is the concentration giving half of the maximal activity seen.

Molecules are shown by their SMILES. Results filed as inconclusive are left out. Where a structure was tested more than once in an assay, its records may differ in their call. Calls of active or inactive are those of the source. How the source made its calls: active means hit-call score of the fitted dose curve at least 0.9, where 1 is the maximum; inconclusive means response in the unintended direction; inactive means score below 0.9.

Read-out in the first assay: xenobiotic metabolism (CYP2C9), CYP2C9 (gene 1559)
In words: CLD_CYP2C9_6hr: CellzDirect (CLD) Gene Expression Assay for xenobiotic metabolism (CYP2C9) at 6 hours (AID 2283664). An outline of the steps:
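Readout is qNPA chemiluminescence of CYP2C9 mRNA, taken 6 h after dosing of cultured human liver primary cells at several concentrations. Activity is the increase over 0.2% DMSO baseline. Morphology-based cytotoxicity flagged yes/no.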
In the case of `COC(=O)c1ccccc1C(=O)OC`, the molecule was called inactive.

`C=CCC1=C(C)C(OC(=O)C2C(C=C(C)C)C2(C)C)CC1=O` (stereo not given): the molecule was called inactive.

Consider `Cc1cc(Cl)ccc1OCC(=O)O`, for which the outcome was inactive.

Take `OC(c1ccc(Cl)cc1)(c1cncnc1)c1ccccc1Cl` (stereo not given): the molecule was classed as inactive.

For the molecule `Fc1ccc(Oc2ccnc3cc(Cl)cc(Cl)c23)cc1`, the molecule was classed as inactive.

`C#CCOS(=O)OC1CCCCC1Oc1ccc(C(C)(C)C)cc1` (stereo not given): the call was inactive.

`COc1nc(C)nc(NC(=O)NS(=O)(=O)c2ccccc2Cl)n1`: the molecule was classed as inactive.

As for `COP(=S)(OC)Oc1nc(Cl)c(Cl)cc1Cl`, the outcome was inactive.

For `COc1nc(C)nc(NC(=O)NS(=O)(=O)c2ccccc2CCC(F)(F)F)n1`, the result was inactive.

With `CNC(=S)S`, the call was inactive.

In the case of `COc1nc(NC(C)C)nc(NC(C)C)n1`, the result was inactive.

Turning to `COC(=O)C=C(C)OP(=O)(OC)OC`, the call was inactive.

System in the next assay: not listed separately
Briefly: CCTE_Simmons_CellTiterGLO_HEK293T: Viability Assessment in CCTE's Assays for Thyroperoxidase (TPO) Inhibition, Simmons Lab (AID 2283665).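 On AC50: cells exposed to compound for 24 h before readout; actives reduce ATP signal below DMSO vehicle meaning cytotoxicity.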 Summed up:
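Luciferase-coupled ATP content after 24 h exposure gives viability; 8-point series from 5 nM to 87.5 uM final in 0.5% DMSO. Human HEK293T cells, 1% FBS medium, three biological replicates, dichlone positive control.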
With `O=C(Nc1ccccc1)Nc1ccnc(Cl)c1`, the AC50 was 53.8 µM (active).

For the molecule `C=CCC1=C(C)C(OC(=O)C2C(C=C(C)C)C2(C)C)CC1=O` (stereo not given), the AC50 is 54.1 µM (active).

For the molecule `C=CCC1=C(C)[C@@H](OC(=O)[C@@H]2[C@@H](C=C(C)C)C2(C)C)CC1=O`, the AC50 is 42.5 µM (active).

Regarding `CC1COC(Cn2cncn2)(c2ccc(Oc3ccc(Cl)cc3)cc2Cl)O1` (stereo not given), the AC50 was 27.9 µM (active).

As to `CCCCNC(=O)n1c(NC(=O)OC)nc2ccccc21`, the outcome was inactive.

Regarding `COP(=S)(OC)Oc1nc(Cl)c(Cl)cc1Cl`, the AC50 was 85.6 µM (active).

Turning to `CNC(=S)S`, the call was inactive.

`CCOC(=O)CC(SP(=S)(OC)OC)C(=O)OCC` (stereo not given): the molecule was classed as inactive.

Turning to `COC(=O)C=C(C)OP(=O)(OC)OC`, the molecule was called inactive.

System in the next assay: not listed separately
Briefly: Tanguay_ZF_120hpf_TR_legacy: (Legacy) Oregon State University Tanguay Lab 120 Hour Post-fertilization zebrafish Assay for Touch Response (AID 2283667). Summed up:
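Binary touch-response call at 120 hpf, analysed as gain of signal versus DMSO baseline. Wild-type 5D larvae, static exposure at 28C, 0.64% DMSO final; 5uM trimethyltin chloride as positive control.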
On to `CC(C)Oc1cc(-n2nc(C(C)(C)C)oc2=O)c(Cl)cc1Cl`, for which the call was inactive.

In the case of `O=C(Nc1ccccc1)Nc1ccnc(Cl)c1`, the call was inactive.

In the case of `COC(=O)c1ccccc1C(=O)OC`, the call was inactive.

For `Cc1c(F)c(F)c(COC(=O)C2C(/C=C(\Cl)C(F)(F)F)C2(C)C)c(F)c1F` (stereo not given), the AC50 is 3.23 µM (active).

For the molecule `C=CCC1=C(C)C(OC(=O)C2C(C=C(C)C)C2(C)C)CC1=O` (stereo not given), the call was inactive.

Turning to `C=CC1(C)OC(=O)N(c2cc(Cl)cc(Cl)c2)C1=O` (stereo not given), the result was inactive.

With `Cc1cc(Cl)ccc1OCC(=O)O`, the outcome was inactive.

As to `OC(c1ccc(Cl)cc1)(c1cncnc1)c1ccccc1Cl` (stereo not given), the molecule was classed as inactive.

For the molecule `Fc1ccc(Oc2ccnc3cc(Cl)cc(Cl)c23)cc1`, the molecule was called inactive.

Regarding `C=CCC1=C(C)[C@@H](OC(=O)[C@@H]2[C@@H](C=C(C)C)C2(C)C)CC1=O`, the result was inactive.

In the case of `C#CCOS(=O)OC1CCCCC1Oc1ccc(C(C)(C)C)cc1` (stereo not given), the call was inactive.

Take `CS/C(C)=N/OC(=O)N(C)SN(C)C(=O)O/N=C(\C)SC`: the molecule was called inactive.

Take `CCNc1nc(Cl)nc(NC(C)C)n1`: the molecule was called inactive.

For `CC1COC(Cn2cncn2)(c2ccc(Oc3ccc(Cl)cc3)cc2Cl)O1` (stereo not given), the molecule was called inactive.

For `CCCCNC(=O)n1c(NC(=O)OC)nc2ccccc21`, the AC50 is 19.2 µM (active).

With `COP(=S)(OC)Oc1nc(Cl)c(Cl)cc1Cl`, the AC50 was 97.7 µM (active).

For the molecule `CNC(=S)S`, the result was inactive.

In the case of `COc1nc(NC(C)C)nc(NC(C)C)n1`, the call was inactive.

As for `N#CC(CCc1ccc(Cl)cc1)(Cn1cncn1)c1ccccc1` (stereo not given), the call was inactive.

Turning to `CCCCNC(=O)OCC#CI`, the outcome was inactive.

Regarding `CCOC(=O)CC(SP(=S)(OC)OC)C(=O)OCC` (stereo not given), the AC50 was 26.5 µM (active).

As to `COC(=O)C=C(C)OP(=O)(OC)OC`, the outcome was inactive.

Take `CO/C=C(/C(=O)OC)c1ccccc1Oc1cc(Oc2ccccc2C#N)ncn1`: the AC50 was 4.04 µM (active) and the result was inactive.
